# Shown are actives, neighbours in structure and some others; about 3.5% of the full set was active somewhere.
# TEAD-YAP block: TEAD-YAP interaction inhibition; HEK-TIYL cells, TEAD-Gal4/YAP UAS-luciferase luminescence; inhibition, % at 9.12 µM; 1.4% of 640,000 active; AID 1259422; in the data active = inhibition above about 32%;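 also: 0% = median of test compound wells and 100% = reference inhibitor wells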
# GPR151 activ: activates the human receptor GPR151. Q8TDV0. PathHunter beta-arrestin GPR151 cells, luminescence. activation, % at 11.2 µM. 1% of 650,000 active. AID 1508602; in the data active = activation above about 4.9%;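 also: 0% = median of compound wells and 100% = cells with positive control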
# Target sequence (Q8TDV0 whole entry, looked up): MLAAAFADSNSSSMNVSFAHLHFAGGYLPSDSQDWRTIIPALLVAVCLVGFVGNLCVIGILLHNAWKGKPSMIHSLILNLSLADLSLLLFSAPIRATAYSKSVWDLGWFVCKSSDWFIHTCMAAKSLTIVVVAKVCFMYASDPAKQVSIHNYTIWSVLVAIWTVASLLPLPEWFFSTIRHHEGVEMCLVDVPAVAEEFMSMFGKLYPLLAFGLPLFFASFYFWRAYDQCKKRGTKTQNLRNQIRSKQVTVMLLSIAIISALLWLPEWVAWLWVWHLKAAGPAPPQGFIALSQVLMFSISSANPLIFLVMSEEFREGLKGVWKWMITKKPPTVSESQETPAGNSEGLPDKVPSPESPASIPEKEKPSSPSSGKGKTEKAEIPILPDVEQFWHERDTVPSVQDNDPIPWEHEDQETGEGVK
# FBW7 activator: activators of human E3 ligase FBW7 | AID 1259310 | 0.13% of 650,000 active | normalized activity (activation), % at 26.1 µM | AlphaScreen FBW7–phospho-cyclin E peptide binding, activator screen; in the data active = normalized activity above about 1.9%;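 also: purified mutant Fbw7 with reduced substrate affinity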
# MITF inh: human MITF inhibition, primary screen | O75030 | AlphaScreen MITF homodimerization, bead proximity signal | inhibition, % at 2.6 µM | 0.91% of 650,000 active; in the data active = inhibition above about 50%;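 also: 0% = vehicle wells with protein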
# GPR151 confirm: human GPR151 activation, confirmation screen. GPR151 PathHunter beta-arrestin cells, luminescence, 90 min; % of EA-reagent control over plate median. AID 1508609. shares compounds with GPR151 activ. 6,700 tested, under 10 active. activation, % at 11.2 µM;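 active = mean percent activation across replicates above the confirmation screen cutoff of 4.91%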
# GPR119 counter: counter-screen for GPR151 activators: effect on human GPR119 | GPR119 PathHunter beta-arrestin cells, luminescence, 90 min; 0 = compound-well median, 100 = enzyme-acceptor control | AID 1508611 | activation, % at 11.2 µM | shares compounds with GPR151 activ | 0.3% of 6,700 active;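 active = mean percent activation in the counterscreen above 29.09%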;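 also: counterscreen on off-target GPR119 to flag nonselective hits from the GPR151 activator screen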
# Starred values were filed as active, the others as inactive; x = no result given.
SMILES,TEAD-YAP block,GPR151 activ,FBW7 activator,MITF inh,GPR151 confirm,GPR119 counter
CC(Sc1nc(-c2ccco2)nc2c1c(=O)n(C)c(=O)n2C)C(=O)O (stereo not given),6,9.6*,0,10,0,12
CCCc1cc(=O)[nH]c(SCC(=O)N2CCN(c3ccccc3OC)CC2)n1,7,6.7*,0,3,-1,-9
COc1ccc(-c2noc(N3CCCC(C(=O)Nc4ccccc4OC)C3)n2)cc1 (stereo not given),-7,10*,0,0,0,-1
CC1(C)CC(=O)C2=C(C1)N(c1ccc(Cl)cc1)C(N)=C(C#N)C2c1ccc2c(c1)OCO2 (stereo not given),-6,14*,0,-7,0,-3
COCCn1c(C)cc(C(=O)CSc2nc(C)c(C)c(C)n2)c1C,-5,1,0,6,x,x
Cc1ccc(N2C(=O)CSC2c2ccccc2Br)cc1 (stereo not given),-4,0,0,2,x,x
Cc1cccn2c(=O)c3cc(C(=O)N4CCc5ccccc54)sc3nc12,4,5.0*,0,10,0,6
COc1ccc2[nH]c(=O)c(CN(Cc3cccnc3)C(=O)Nc3ccccc3)cc2c1,17,-1,0,3,x,x
O=c1[nH]c2ccc(S(=O)(=O)NCc3ccco3)cc2o1,-3,6.0*,0,-2,0,4
Cc1ccc(NC(=O)NCC2CCCN2S(=O)(=O)c2ccc(C)cc2)cc1 (stereo not given),-35,5.8*,0,0,-1,-18
COc1ccc(-c2nc(Cn3c(=O)n(CC4CCCO4)c(=O)c4ccccc43)c(C)o2)cc1OC (stereo not given),2,1,0,2,x,x
Cc1sc2ncn3c(SCC(=O)NCc4cccs4)nnc3c2c1C,11,1,0,10,x,x
O=C(CCCOc1ccccc1)NNC(=O)c1ccccc1,0,26*,0,1,1,11
CC1=C(C#N)C(=O)NC(=O)/C1=C\c1ccc(-c2ccccc2)o1,1,-1,0,5,x,x
CCOc1ccc(C(=O)Nc2ccc3ccccc3c2)cc1[N+](=O)[O-],-18,0,0,11,x,x
Cc1[nH]c2ccccc2c1C(=O)COC(=O)CNC(=O)c1ccc(Br)o1,-1,4,0,-11,x,x
CCOCCCNc1nc2ccccc2n2nnnc12,-15,-1,0,7,x,x
Cc1cccc(CN2C(=O)CCC2CCNCc2ccccc2F)c1 (stereo not given),6,7.1*,0,13,1,8
Cc1ccc(CN2CCNC(=O)C2CC(=O)N(C)CCc2cnn(C)c2)cc1 (stereo not given),1,0,0,9,x,x
N#Cc1ccc(-c2nc(-c3c(F)cccc3F)no2)cc1,-16,2,0,9,x,x
COc1ccc(CCNc2cc(C)nc(Nc3ccncc3)n2)cc1,-4,1,0,-4,x,x
COC(=O)c1ccc(CN(Cc2ccc(OC)c(OC)c2)S(=O)(=O)c2ccc(C3CCCCC3)cc2)cc1,-2,-3,0,-5,x,x
Cc1ccc(-c2nnc3sc(NC(=O)CC(C)C)nn23)cc1,5,27*,0,-1,1,4
CCc1cc2[nH]c(C(=O)OC)cc2s1,-37,5.0*,0,2,0,10
CC(C)CCNC(=O)c1cc2c(s1)CS(=O)(=O)C2,1,6.5*,0,11,0,10
SMILES,TEAD-YAP block,GPR151 activ,FBW7 activator,MITF inh,GPR151 confirm,GPR119 counter
Cc1cc(Br)ccc1OCC(=O)Nc1ccc(Cl)cn1,-25,0,0,17,x,x
O=C(CCc1ccccc1)NC(=S)Nc1ccc(S(=O)(=O)N2CCOCC2)cc1,3,0,0,8,x,x
Cc1ccc(N2C(=O)CC(Sc3nc(-c4ccccc4)ccc3C#N)C2=O)cc1 (stereo not given),-19,1,0,10,x,x
CC(=O)C1C(=O)CC(C)(O)C(C(C)=O)C1c1ccc(C(C)(C)C)cc1 (stereo not given),6,0,0,1,x,x
CNC(=S)Nc1ccc(OC)cc1S(=O)(=O)N1CCCCC1,-8,1,0,-3,x,x
COc1ccccc1-n1c(/C=C2\C(=O)N(C)c3ccccc32)nc2ccccc2c1=O,1,1,0,-4,x,x
CCOC(=O)Cn1c(=NC(=O)c2cc(=O)c3ccccc3o2)sc2cc(OC)ccc21,-7,1,0,8,x,x
COc1ccc(OC)c(-n2c(CN3CCC(C(N)=O)CC3)nc3ccccc3c2=O)c1,15,5.6*,0,5,0,-11
Cc1cc(NCc2nc3ccccc3[nH]2)nc(-c2ccc(C(=O)NC3CC3)cc2)n1,-11,5.1*,0,10,0,2
Cc1cc(-c2ccccc2)nc(SCC(=O)N2CCCCC2)n1,2,-1,0,-4,x,x
CC(C)Oc1ccc(NC(=O)/C=C/c2ccc(F)cc2)cc1,-28,6.7*,0,15,1,-2
CC(C)(C)c1ccc(C(=O)Nn2c(-c3ccc(Cl)cc3)nc3ccccc3c2=O)cc1,0,0,0,0,x,x
O=C(Cc1ccc2c(c1)OCO2)N1CCC(O)(c2cccc(F)c2)CC1,-6,6.8*,0,6,-1,-2
O=C(CN(Cc1ccc(F)cc1)S(=O)(=O)c1ccccc1)Nc1cccc([N+](=O)[O-])c1,-1,5.1*,0,9,0,4
CCN(CC)C(=O)C1CCCN(c2nc(NCCc3ccc(OC)cc3)c3ncn(C4CCCCC4)c3n2)C1 (stereo not given),-6,10*,0,12,0,-2
O=C(CCCCC(=O)Nc1ccc2c(c1)OCCO2)Nc1ccc2c(c1)OCCO2,9,5.1*,0,2,0,-3
CCOc1cc(/C=C(/C#N)C(=O)NCc2ccccc2)ccc1OC,4,0,0,4,x,x
O=C(Cn1cc2c(n1)CCCC2)NCCCN1CCCCC1,2,1,1,0,x,x
Cc1noc(C)c1-c1cc(NCCCN2CCCC2=O)ncn1,-4,5.9*,0,2,-1,-7
Cc1cc(F)ccc1S(=O)(=O)Nc1ccc2oc3c(c2c1)C(=O)CCC3,6,1,0,12,x,x
Cc1n[nH]c(C)c1CCC(=O)O,0,4.9*,0,-1,-1,-3
CCOc1ccc2[nH]c(=O)c(CN(Cc3ccc(OC)cc3)C(=O)N(C)C)cc2c1,4,8.3*,0,1,0,15
CN(Cc1ccccc1)S(=O)(=O)c1ccc2[nH]c(=O)c(=O)[nH]c2c1,6,5.2*,0,-5,0,1
CCOC(=O)c1c(C)nc2c(c1C)/C(=N/O)CC(C)(C)C2,-1,5.0*,0,4,-1,-11
COc1ccc(F)c(CN2CCCC(CCC(=O)NCc3ccc(C)o3)C2)c1 (stereo not given),3,0,0,1,x,x

# From PubChem
